{
  "source": "PubChem BioAssay (NCATS)",
  "note": "Values joined by “and” are separate entries in the source; they are usually repeats but may differ in a detail not shown here. Equal values may be shown once. Results filed as inconclusive are left out. Active and inactive are the calls of the source. The call rests on the fitted dose curve; in most records, active means well fitted cell-killing curve with a large enough effect; inconclusive means small, poorly fitted or top-dose-only effect, or effect the other way; inactive means flat fitted curve, though single readings scatter. On the % scale 0 is the no-effect control and ±100 the full control effect.",
  "data": [
    {"assay": "qHTS assay for cell viability of HEK293 cells (AID 743288); further: nearly all actives have a fitted effect of over 50% in size", "conditions": "ATP luminescence (CellTiter-Glo), 18 h, active compounds read low", "description": "National Center for Advancing Translational Sciences [NCATS]\nNIH Chemical Genomics Center [NCGC]\nU.S. Environmental Protection Agency [EPA]\nNational Institutes of Environmental Health Sciences [NIEHS]\nNational Toxicology Program [NTP]\nU.S. Food and Drug Administration [FDA]\nThe CellTiter-Glo Luminescent Cell Viability Assay (Promega, Madison, WI) is a homogeneous method to determine the number of viable cells in culture based on quantitation of the ATP present, which signals the presence of metabolically active cells. This cell viability assay was used to screen environmental chemicals in the Hek293 cell line.\nTox21 Assay Protocol Summary:\nCell viability after compound treatment was measured using a luciferase-coupled ATP quantitation assay (CellTiter-Glo viability assay, Promega, Madison, WI) in parental HEK293 cells. Total intracellular ATP content corresponds to the number of metabolically competent cells after compound treatment. The cells were dispensed at 2,000 cells/5 uL/well in 1,536-well white/solid bottom assay plates using a Flying Reagent Dispenser (Aurora Discovery, San Diego, CA). The cells were incubated a minimum of 5 h at 37 C, followed by the addition of 23 nL of compounds dissolved in DMSO, positive controls or DMSO only using a pintool work station (Kalypsys, San Diego, CA). The assay plates were incubated for 18 h at 37 C, followed by the addition of 5 uL/well of CellTiter-Glo reagent. After 30 min incubation at room temperature, the luminescence intensity of the plates was measured using a ViewLux plate reader (PerkinElmer, Shelton, CT).", "values": [
      {"smiles": "CCC(Cl)[N+](=O)[O-]", "note": "(stereo not given)", "max response": "-3.51% (inactive)"},
      {"smiles": "c1ccc2c(c1)CCNC2", "max response": "1.81% (inactive)"},
      {"smiles": "Cc1ccc(N)cc1C", "max response": "0.786% (inactive)"},
      {"smiles": "Cc1ccccc1[N+](=O)[O-]", "max response": "6.42% (inactive)"},
      {"smiles": "O=[N+]([O-])c1cc(Cl)c(Cl)cc1Cl", "max response": "-3.86% (inactive)"},
      {"smiles": "ClCCOCOCCCl", "max response": "-1.26% (inactive)"},
      {"smiles": "CCCCC#N", "max response": "2.15% (inactive)"},
      {"smiles": "c1ccc(N=NNc2ccccc2)cc1", "max response": "5.57% (inactive) and -4.44% (inactive)"},
      {"smiles": "ClCC(Cl)CCl", "max response": "-3.69% (inactive) and -5.22% (inactive)"},
      {"smiles": "Nn1cnnc1", "max response": "-1.3% (inactive)"},
      {"smiles": "Cc1cccc(C)c1N", "max response": "-2.34% (inactive)"},
      {"smiles": "Nc1ccc([N+](=O)[O-])cc1[N+](=O)[O-]", "max response": "2.24% (inactive)"},
      {"smiles": "C=CC(=O)OCCN(C)C", "max response": "-6.86% (inactive)"},
      {"smiles": "Cc1ccc2c(c1N)C(=O)c1ccccc1C2=O", "max response": "-21.2% (inactive) and -23% (inactive)"},
      {"smiles": "CCCCC(CC)COC(=O)c1ccc(C(=O)OCC(CC)CCCC)c(C(=O)OCC(CC)CCCC)c1", "note": "(stereo not given)", "max response": "-4.51% (inactive)"},
      {"smiles": "O=S(=O)(O)F", "max response": "-2.74% (inactive)"},
      {"smiles": "C=COC(C)=O", "max response": "-3.61% (inactive)"},
      {"smiles": "N#CCBr", "max response": "-4.55% (inactive)"},
      {"smiles": "BrCC(Br)C1CCC(Br)C(Br)C1", "note": "(stereo not given)", "max response": "1.74% (inactive)"},
      {"smiles": "O=NN1CCCCC1", "max response": "-2.6% (inactive)"},
      {"smiles": "CCN(N=O)C(N)=O", "max response": "9% (inactive)"},
      {"smiles": "[N-]=[N+]=[N-]", "max response": "0.516% (inactive)"},
      {"smiles": "CC(C)[C@]12CC(=O)[C@H](C)[C@H]1C2", "max response": "18.6% (inactive) and -3.71% (inactive)"},
      {"smiles": "O=C(Cc1ccccc1)OCc1ccccc1", "max response": "-0.778% (inactive)"},
      {"smiles": "Nc1ccc(-c2ccc(N)c(Cl)c2)cc1Cl", "max response": "-8.22% (inactive) and -17.1% (inactive)"},
      {"smiles": "N#CCc1ccccc1", "max response": "-1.92% (inactive)"},
      {"smiles": "CN(C)C(=O)Nc1cccc(C(F)(F)F)c1", "max response": "3% (inactive) and -3.2% (inactive)"},
      {"smiles": "Brc1cccc(-c2ccccc2)c1", "max response": "8.7% (inactive)"},
      {"smiles": "C=CC=O", "max response": "-14.3% (inactive)"},
      {"smiles": "CC(C)[N+](=O)[O-]", "max response": "-8.31% (inactive)"},
      {"smiles": "CCOC(=O)CBr", "max response": "-5.15% (inactive)"},
      {"smiles": "O=c1ccc(=O)[nH][nH]1", "max response": "3.74% (inactive) and 5.95% (inactive)"},
      {"smiles": "Clc1cccc2ccccc12", "max response": "-4.26% (inactive)"},
      {"smiles": "Cl/C=C\\Cl", "max response": "-1.83% (inactive)"},
      {"smiles": "OCC(Cl)CCl", "note": "(stereo not given)", "max response": "-6.78% (inactive)"},
      {"smiles": "Cc1coc2c1CCC(C)C2", "note": "(stereo not given)", "max response": "2.25% (inactive)"},
      {"smiles": "Nc1cc(Cl)ccc1O", "max response": "-15.2% (inactive)"},
      {"smiles": "CCCCOC(C)=O", "max response": "-4.32% (inactive)"},
      {"smiles": "CCCBr", "max response": "-3.65% (inactive)"},
      {"smiles": "N#C/C(N)=C(/N)C#N", "max response": "-0.0232% (inactive)"}
    ]}
  ]
}
